Measurements as given in PubChem BioAssay AID720706 (Broad Institute, 2013).
In all, about 350,000 compounds went through this assay and about 5,500 (1.6%) were called active.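 The calls were made as follows: active = significant combined selectivity score with lowered wild-type GFP, culture density cut under 30%, mutant RFP and density less affected; inactive = any of these conditions unmet.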 Many of the other results were omitted from the sample, so actives are more common in it than they were.

experiment: reduced GFP signal of wild-type E. coli, primary screen, bacterial rRNA inhibitor project, GFP/RFP fluorescence, OD600, single point (AID 720706); details: E. coli WT GFP vs humanized-ribosome RFP mutants, 24 h; GFP signal change (wild-type ribosome): stronger effect = lower value, DMSO median 0, no signal -100; OD600 change: measured here: OD600 growth, DMSO median 0, no signal -100; RFP signal change: measured here: RFP humanized mutant strains, DMSO median 0, no signal -100, concentration not given here

Row | SMILES | GFP signal change (wild-type ribosome) | OD600 change [%] | RFP signal change [%]
1 | O=C(NCc1ccc2c(c1)OCO2)c1c(O)nc2sccn2c1=O | 9.79% (inactive) | 1.77 | 0.304
2 | COc1ccccc1N1CCN(Cc2ccc(OC)c3ccccc23)CC1 | -21.9% (active) | -8.32 | -3.95
3 | O=C(Nc1ccc(F)cc1)N1CC(=O)N2[C@H](CO)[C@H](c3ccc(C#Cc4ccccc4)cc3)[C@H]2C1 | -32.4% (inactive) | -57.1 | 29
4 | O=C(Cc1ccc(Br)cc1)NCCc1ccccc1 | -13.7% (inactive) | 6.7 | -2.35
5 | O=C(NC1CCCC1)[C@H]1[C@H](CO)[C@H]2Cn3c(cccc3=O)[C@H]2N1C(=O)NC1CCCC1 | 6.01% (inactive) | 13.7 | -2.22
6 | COc1ccc(NC(=O)N[C@@H]2CC[C@H](CCn3cc(-c4ccc(OC)cc4)nn3)O[C@@H]2CO)cc1 | -3.5% (inactive) | -6.01 | 3.35
7 | COc1cccc(CN(C)CC(=O)NCc2ccccc2Cl)c1OC | -25.4% (active) | -20.5 | 1.05
8 | O=C(Nc1nnc(SCc2c(Cl)cccc2Cl)s1)c1cccc([N+](=O)[O-])c1 | 1.43% (inactive) | -3.04 | -1.26
9 | CC(=O)O[C@]1(C(C)=O)CC[C@H]2[C@@H]3C=C(C)C4=CC(=O)CC[C@]4(C)[C@H]3CC[C@@]21C | -55.8% (inactive) | -76.8 | -10.6
10 | COc1ccc2c3c(n(C)c2c1)[C@@H](CO)N(C(=O)CN1CCOCC1)CC31CCN(Cc2ccncc2)CC1 | 1.45% (inactive) | 2.53 | -1.13
11 | C[C@@H]1CN([C@@H](C)CO)C(=O)c2cccc(NC(=O)Nc3ccc(F)cc3)c2O[C@H]1CN(C)Cc1ccc(-c2ccccc2)cc1 | -7.51% (inactive) | -2.98 | -0.352
12 | Cc1ccc(NC(=O)c2sc3nc(N)c(C#N)cc3c2N)cc1 | 1.14% (inactive) | 1.53 | 1.97
13 | O=S(=O)([N-]c1nc2ccccc2nc1-[n+]1ccc(Cc2ccccc2)cc1)c1ccc(Br)s1 | -29.2% (active) | -18.6 | -0.481
14 | COc1ccc(S(=O)(=O)NC(C)C(=O)NCc2ccncc2)cc1Cl (stereo not drawn) | 2.54% (inactive) | 0.925 | -2.25
15 | Cc1coc2cc3oc(=O)c(CCC(=O)O)c(C)c3cc12 | -8.99% (inactive) | -10.5 | 3.81
16 | COc1ccc(CNC(=O)COC(=O)c2ccc(C)c(S(=O)(=O)N3CCOCC3)c2)cc1OC | -1.36% (inactive) | -0.45 | 4.29
17 | C[C@@H]1CN([C@@H](C)CO)C(=O)c2cc(-c3ccc(F)cc3)cnc2O[C@H]1CN(C)C(=O)c1ccncc1 | 5.96% (inactive) | 18.3 | -6.6
18 | COc1ccc(-c2ccc([C@@H]3[C@@H](CO)N4C(=O)CN(Cc5ccccc5)C[C@@H]34)cc2)cc1 | 0.0065% (inactive) | -2.91 | 0.737
